NLRP3 yeast inh: NALP3 inhibition in yeast; Yeast reconstituted NLRP3/ASC/caspase-1, beta-gal luminescence, 24 h; inhibition, % at 10 µM; 330,000 compounds, 0.39% hits; AID 2825;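 active means inhibition of 50% or more; inactive means inhibition below 50%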;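 further: plate controls were induced DMSO wells for no effect and uninduced yeast grown without galactose for full effect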
PfHsp90 set2: reduces growth (ATP signal) of yeast expressing P. falciparum Hsp90 | S. cerevisiae expressing PfHsp90, BacTiter-Glo ATP, 48 h; yeast lacking PDR1 and PDR3 efflux regulators | inhibition, % at 9.4 µM | 310,000 compounds, 0.32% hits;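 active means every replicate shows inhibition above about 80%, whatever the replicate mean, limit read from the data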;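 further: 0% = DMSO neutral controls and 100% = 20 µM radicicol positive controls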
TIM10 inh: growth inhibitors of TIM10 yeast strain. S. cerevisiae TIM10 strain growth, BacTiter-Glo luminescence, 24 h. inhibition, % at 10 µM. 330,000 compounds, 1.4% hits;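 active means inhibition of 40% or more at the single tested concentration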;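 further: wild-type TIM10 isogenic control strain grown at permissive 25 °C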
tim10-1 inh: inhibits growth of tim10-1 mutant yeast; S. cerevisiae tim10-1 ts strain growth, BacTiter-Glo, 24 h; 330,000 compounds, 2.2% hits; AID 463190; inhibition, % at 20 µM;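 active means inhibition of at least 40%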;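 further: mutant grown at 25 °C; 0% = DMSO wells with yeast and 100% = wells holding no yeast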
tim23-1 inh: inhibits growth of tim23-1 mutant yeast; S. cerevisiae tim23-1 growth, BacTiter-Glo luminescence, 24 h; inhibition, % at 20 µM; 330,000 compounds, 1.3% hits;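 active means growth inhibition of the mutant yeast at or above 50%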;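 further: temperature-sensitive mutant grown at 25 °C; plate controls were DMSO-treated mutant yeast for no effect and medium wells lacking yeast for full effect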
tim10-1 conf: tim10-1 yeast growth inhibition, confirmed; shares compounds with tim10-1 inh; inhibition, % at 20 µM; S. cerevisiae tim10-1 ts strain growth, BacTiter-Glo, 24 h; AID 463213; 7,400 compounds, 56% hits;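 active means inhibition of yeast growth at or above a set limit in either of two repeat tests at 20 µM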;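 further: tim10-1 mutant grown at permissive 25 °C to find synthetic lethal compounds; 0% = DMSO yeast wells and 100% = medium wells without yeast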
* hit, by the source's call; · = no result shown. A selection: hits, their analogues and other compounds. The true share with any hit is near 3.7%.

SMILES	NLRP3 yeast inh	PfHsp90 set2	TIM10 inh	tim10-1 inh	tim23-1 inh	tim10-1 conf
COc1cccc(N2C(=O)C(c3ccccc3)=C(c3nc4ccccc4s3)C2NC(C)=O)c1 (stereo unspecified)	2	-18	39	49*	19	42*
CCCC(=O)C1=C(O)C(C(=O)OC)C(C)(C)CC1=Nc1ccc(N)cc1 (stereo unspecified)	13	·	17	42*	28	28
CCOc1ccccc1C(=O)Nc1ccc2nc3n(c(=O)c2c1)CCCCC3	25	-4	10	55*	39	4
CCOC(=O)N1CCN(C(=O)c2cc(-c3ccc(F)cc3)[nH]c2C)CC1	-5	·	15	18	11	·
CSc1ccc(S(=O)(=O)NCc2ccccc2C)cc1	1	-3	17	47*	41	25
O=C(NCC(c1cccs1)N1CCOCC1)c1cc([N+](=O)[O-])cc([N+](=O)[O-])c1 (stereo unspecified)	-7	20	-3	42*	19	13
CCOC(=O)c1ccc(NC(=O)c2cccc3c2C(=O)N(CC2CCCO2)C3)cc1 (stereo unspecified)	17	-41	18	47*	36	43*
COc1ccc(Cl)cc1NC(=O)CN(C)C(=O)C12CC3CC(CC(Cl)(C3)C1)C2	6	1	27	43*	50	34*
CCOc1ccc(NC(=O)c2cc3cc4ccc(C)cc4nc3o2)cc1	3	·	-1	9	3	·
Cc1nc2c(Br)c(C)nn2c2c1CCC2	-4	-3	2	48*	6	30
Cc1ccc(C(=O)N2CCN(c3cccc(Cl)c3)CC2)cc1C	-16	-2	34	50*	34	8
COc1ccc(/C=N/N(Cc2ccccc2)c2ccccc2)cc1O	-28	-37	39	51*	30	-21
CCNS(=O)(=O)c1cc(OC)ccc1OC	3	·	-12	13	-4	·
COC(=O)c1ccccc1NC(=S)NC(=O)c1ccccc1	5	14	37	14	34	·
COCCCNC(=O)CCc1nnc2ccc(N3CCC(C)CC3)nn12	15	-10	-14	5	1	·
Cc1c(Br)c([N+](=O)[O-])nn1C(C)C(=O)N1CCCc2ccccc21 (stereo unspecified)	4	-4	30	40*	42	37*
Nc1ccc(S(=O)(=O)NC2(C(F)(F)F)NC(=O)N(c3ccc(F)cc3)C2=O)cc1 (stereo unspecified)	25	-11	-14	8	3	·
COc1ccc(CN2CCc3ccccc3C2)c(OC)c1OC	15	1	-9	-2	13	·
CCOC(=O)c1ccc(NC(=S)N2CCSC2c2ccc(Br)cc2)cc1 (stereo unspecified)	20	-18	25	40*	37	30
CC(=O)c1ccc2c(c1)Cc1cc(C(C)=O)ccc1-2	40	-7	11	16	15	·
O=C(Nc1ccc(Cl)cn1)C1CCN(c2ncnc3c2nc2n3CCCCC2)CC1	20	-8	24	50*	26	19
COc1cccc2sc(N3CCN(C(=O)c4ccc([N+](=O)[O-])o4)CC3)nc12	35	-4	25	51*	-37	28
O=C(N/N=C/c1ccccc1)NC1CCCCC1	13	8	7	19	24	·
CC(=O)Nc1ccc(S(=O)(=O)C(C#N)c2nc3ccccc3nc2NCCCO)cc1 (stereo unspecified)	2	17	-8	18	10	·
COc1ccc(NC(=O)C2C(c3ccccc3)C2(Cl)Cl)cc1 (stereo unspecified)	19	-4	18	2	18	·
SMILES	NLRP3 yeast inh	PfHsp90 set2	TIM10 inh	tim10-1 inh	tim23-1 inh	tim10-1 conf
COc1ccccc1C(=O)Nc1nc2cc3c(cc2s1)OCCO3	24	-31	-10	43*	34	18
FC(F)(F)c1ccc(NC(=S)NC2CCCCC2)cc1	39	-4	36	43*	36	38*
Cc1c(C(=O)n2cnc3ccccc32)cccc1[N+](=O)[O-]	-11	4	7	28	22	·
CCOc1ccc(S(=O)(=O)N2CCN(CC(O)COc3cccc([N+](=O)[O-])c3)CC2)cc1 (stereo unspecified)	3	-1	28	44*	19	8
Cc1cc(OCCSc2nnc(-c3cccs3)n2C)ccc1Cl	0	-4	38	26	44	·
COc1ccc(S(N)(=O)=O)cc1C(=O)OCCCC(=O)c1ccccc1	2	2	-10	-7	-7	·
COC(=O)CC1COc2ccccc2N1S(=O)(=O)c1ccc(OC)cc1 (stereo unspecified)	5	-4	-4	9	12	·
Cc1ccc(-c2nc(CN3CCCC(C(=O)N4CCOCC4)C3)c(C)o2)cc1 (stereo unspecified)	29	0	-2	7	11	·
CNc1sc(C(=O)c2cccs2)c(N)c1-c1nc2ccccc2s1	44	-35	31	48*	45	48*
Cc1ccc(C(=O)N2CC3(C)CN(C(=O)c4ccc(C)cc4)CC(C)(C2)C3=O)cc1	6	9	10	14	27	·
O=c1c(Cl)c(O)c2cccc3c4ccccc4n1c23	5	1	9	16	20	·
O=C(Nc1nc(-c2cc(F)ccc2F)cs1)C1=COCCO1	28	·	27	46*	32	30
O=C(O)Cn1cc(/C=C/[N+](=O)[O-])c2ccccc21	16	-10	0	-4	7	·
O=C(NCCSCc1ccco1)c1ccc(=O)[nH]c1	10	-13	-2	12	10	·
Cc1nn(C(C)(C)C)c(OC(=O)c2ccc3c(c2)OCO3)c1S(=O)(=O)c1ccccc1	28	2	31	46*	43	35*
COc1ccc(N2C(=NC(C)=O)SC3CS(=O)(=O)CC32)cc1OC (stereo unspecified)	10	-1	-2	-14	1	·
CCCOc1ccc(C(=O)NNC(=S)NC(=O)c2cc(-c3ccccc3)nc3ccccc23)cc1	37	-32	33	45*	10	38*
CCOC(=O)C1=C(C)NC(C)=C(C(=O)OCC)C1C(=O)OCC(=O)N(C)C1CCS(=O)(=O)C1 (stereo unspecified)	4	·	-5	-8	16	·
Cn1nc(C(F)(F)F)c(C#N)c1N1CCN(c2ccccn2)CC1	18	-17	-21	-9	-20	·
FC(F)(F)c1cccc(NC(=S)NC2CCCC2)c1	17	-19	33	37	46	·
CCc1nnc(NC(=O)COc2ccc([N+](=O)[O-])cc2)s1	-3	7	-23	-21	-18	·
CCCCC(=O)Nc1ccc(NC(=S)NC(=O)CCCCl)cc1OC	17	-4	35	48*	22	39*
O=C(CCCOc1ccc(Cl)cc1Cl)Nc1cc(S(=O)(=O)N2CCOCC2)ccc1N1CCOCC1	·	24	·	·	·	·
O=C1C=C(c2ccccc2)OC(=O)C1C(=O)c1ccccc1 (stereo unspecified)	13	-2	-9	-6	0	·
Cc1ccc(-c2c(C)n([O-])c3c([n+]2=O)CCCCC3)o1	0	·	-13	-2	-5	·
COc1cccc(Nc2nc(C)nc3c2oc2ccccc23)c1	10	-22	24	43*	34	29
Cc1ccc(CCN2CC(C(=O)NCCCN3CCC(C)CC3)CC2=O)cc1 (stereo unspecified)	-1	9	-3	-9	-23	·
COc1ccc(OC)c(N=c2ssnc2Cl)c1	9	·	12	47*	25	32*

Bioassay records (PubChem)
